# Laboratory results published in PubChem BioAssay (Tox21).
# Inconclusive results are not listed. Calls of active or inactive are those of the source. Calls come from the whole dose curve.
# Molecular target: Acetylcholinesterase (Homo sapiens) (UniProt P22303)
# Experiment: Acetylcholinesterase (AChE) small molecule antagonists: fluorescence cell-based qHTS assay (AID 1347398); note: nearly all actives have a fitted effect of over 50% in size
# Conditions: SH-SY5Y cells; Potency: AChE activity; outcome: AChE activity; series mostly up to 115 µM; activity change, negative = inhibition: at the top concentration
# How it was run: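 Homogeneous quantitative HTS format. SH-SY5Y cells seeded at 2,000 per well settle overnight at 37 C. Compound pretreatment runs 30 min (37 C, 5% CO2); substrate/probe mix then reacts 40 min at RT before reading 490/520 nm.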
# % is set by controls: 0 for no effect and ±100 for the full control effect.
# Chain of Acetylcholinesterase (Homo sapiens) (P22303 whole entry, looked up): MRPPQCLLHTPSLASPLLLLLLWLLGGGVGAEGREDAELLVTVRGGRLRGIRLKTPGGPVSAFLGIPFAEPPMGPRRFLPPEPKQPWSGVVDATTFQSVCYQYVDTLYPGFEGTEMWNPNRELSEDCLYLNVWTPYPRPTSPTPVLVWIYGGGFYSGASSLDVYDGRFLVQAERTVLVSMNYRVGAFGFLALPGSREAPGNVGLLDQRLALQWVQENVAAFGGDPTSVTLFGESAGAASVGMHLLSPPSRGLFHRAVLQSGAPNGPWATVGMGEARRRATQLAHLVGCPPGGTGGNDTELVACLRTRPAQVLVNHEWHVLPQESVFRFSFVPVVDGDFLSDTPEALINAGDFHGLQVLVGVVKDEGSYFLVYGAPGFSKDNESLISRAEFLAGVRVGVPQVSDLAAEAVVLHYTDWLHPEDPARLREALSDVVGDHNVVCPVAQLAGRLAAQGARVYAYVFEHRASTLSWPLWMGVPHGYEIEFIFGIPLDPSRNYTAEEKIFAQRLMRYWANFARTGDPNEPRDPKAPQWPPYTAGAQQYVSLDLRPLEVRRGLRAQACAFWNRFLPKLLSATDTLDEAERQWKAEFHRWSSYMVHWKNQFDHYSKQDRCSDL
Structure (SMILES),Potency,"activity change, negative = inhibition"
COCN(COC)c1nc(N(COC)COC)nc(N(COC)COC)n1,inactive,
Nc1cc([N+](=O)[O-])cc(Cl)c1O,,-5.74% (inactive)
COc1cc(S(N)(=O)=O)cc(C(=O)O)c1OC,,1.43% [at 53.7 µM] (inactive)
CCCCN(CCCC)CCCC,inactive,
CCCOc1ccccc1-c1nc2n[nH]nc2c(=O)[nH]1,,-0.694% [at 53.7 µM] (inactive)
CC(=O)OC/C=C(\C)CC/C=C(\C)CCC=C(C)C,inactive,
CC/C=C1/OC(=O)c2ccccc21,,0.975% (inactive)
CC1=CC(=C(c2ccc(N)cc2)c2ccc(N)cc2)C=CC1=N,,-4.07% [at 10.5 µM] (inactive)
O=C1CCCCCCCCCCOCCCCO1,,-2.55% (inactive)
NCCNC(=O)c1ccc(Cl)cn1,,1.55% [at 53.7 µM] (inactive)
COc1ccc(/C=N/NC(=O)c2ccncc2)cc1OC,,6.85% [at 53.7 µM] (inactive)
Cc1ccc2c(Cl)cc(Cl)c(O)c2n1,,2.44% [at 53.7 µM] (inactive)
C[C@@H]1CC(=O)NN=C1c1ccc(NN=C(C#N)C#N)cc1,,-4.96% [at 53.7 µM] (inactive)
CC(=O)OCCOCCOCCOC(C)=O,inactive,
O=C(Nc1ccc([N+](=O)[O-])cc1Cl)c1cc(Cl)ccc1O,inactive,
CC(=O)Nc1ccc(C)cc1C,,-0.15% (inactive)
O=Cc1ccccc1S(=O)(=O)O,,1.78% (inactive)
CC(CN(CCN(CC(C)OCCO)CC(C)OCCO)CC(C)OCCO)OCCO (stereo not given),,-12.9% (inactive)
COc1ccc(Cl)cc1C(=O)NCCc1ccc(S(=O)(=O)NC(=O)NC2CCCCC2)cc1,inactive,
Cc1ccc(-c2ccccc2C#N)cc1,,-2.93% [at 53.7 µM] (inactive)

Structure (SMILES),Potency,"activity change, negative = inhibition"
CCCCCCCC/C=C\CCCCCCCC(N)=O,,-9.36% (inactive)
ClCCOCCOCCCl,,3.07% (inactive)
CC(C)[C@H](N)C(=O)OCCOCn1cnc2c(=O)[nH]c(N)nc21,,0.321% [at 53.7 µM] (inactive)
CCOC(=O)[C@H](CCc1ccccc1)N[C@@H](C)C(=O)N1C(=O)N(C)C[C@H]1C(=O)O,,0.806% [at 53.7 µM] (inactive)
CCCCCc1cccc(=O)o1,,1.37% (inactive)
CCn1cc(C(=O)O)c(=O)c2cc(F)c(N3CCNC(C)C3)c(F)c21 (stereo not given),,-1.44% [at 53.7 µM] (inactive)
COC(=O)CCCC(=O)O,,0.566% (inactive)
O=C(N[C@@H](Cc1ccccc1)[C@@H](O)C(=O)N1C[C@@H](O)[C@@H](O)C1)c1cc2cc(Cl)ccc2[nH]1,,4.13% (inactive)
CCCCCCCCCCCC(=O)N(CC)CC,,-1.91% (inactive)
CCCCOCCOC(=O)c1ccccc1C(=O)OCCOCCCC,inactive,
C=CC(C)(C)CC(=O)OC,,-0.408% (inactive)
CC[Si](OC(C)=O)(OC(C)=O)OC(C)=O,inactive,
C=CC/C=C/C,,3.56% (inactive)
CCCC(C)C(=O)OCC (stereo not given),,-0.646% (inactive)
CCCO[Si](OCCC)(OCCC)OCCC,,-0.457% (inactive)
CCOC(=O)c1ccccc1C,,2.96% (inactive)
c1c[nH]cn1,inactive,
c1ccc2ccccc2c1,inactive,
CC(C)c1cc2c(cc1S(=O)(=O)O)[C@@]1(C)CCC[C@@](C)(C(=O)O)[C@@H]1CC2,,3.16% [at 53.7 µM] (inactive)
N[C@@H](C(=O)N[C@@H]1C(=O)N2C(C(=O)O)=C(Cl)CS[C@H]12)c1ccccc1,,7.33% [at 10.5 µM] (inactive)

# Molecular target: Acetylcholinesterase (Homo sapiens) (UniProt P22303)
# Experiment: Acetylcholinesterase (AChE) small molecule antagonists: enzyme-based qHTS assay with human liver microsomes (AID 1347399); note: nearly all actives have a fitted effect of over 60% in size
# Conditions: Potency: qHTS inhibition; outcome: qHTS inhibition; series mostly up to 115 µM; activity change, negative = inhibition: at the top concentration
# How it was run: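 Recombinant human AChE (50 mU/mL in the enzyme mix) and human liver microsomes (0.25 mg/mL final) were preincubated with compound and NADPH (0.25 mg/mL final) for 30 min at 37 C. Acetylthiocholine/DTNB was then added; thiocholine was read colorimetrically after 10 min at room temperature.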
Structure (SMILES),Potency,"activity change, negative = inhibition"
COCN(COC)c1nc(N(COC)COC)nc(N(COC)COC)n1,inactive,
Nc1cc([N+](=O)[O-])cc(Cl)c1O,,5.76% (inactive)
COc1cc(S(N)(=O)=O)cc(C(=O)O)c1OC,,0.729% [at 53 µM] (inactive)
CCCCN(CCCC)CCCC,inactive,
CCCOc1ccccc1-c1nc2n[nH]nc2c(=O)[nH]1,,2.06% [at 53 µM] (inactive)
CC(=O)OC/C=C(\C)CC/C=C(\C)CCC=C(C)C,inactive,
CC/C=C1/OC(=O)c2ccccc21,,1.36% (inactive)
CC1=CC(=C(c2ccc(N)cc2)c2ccc(N)cc2)C=CC1=N,,0.485% [at 10.5 µM] (inactive)
O=C1CCCCCCCCCCOCCCCO1,,-0.84% (inactive)
NCCNC(=O)c1ccc(Cl)cn1,,-0.504% [at 53 µM] (inactive)
COc1ccc(/C=N/NC(=O)c2ccncc2)cc1OC,,-0.0811% [at 53 µM] (inactive)
Cc1ccc2c(Cl)cc(Cl)c(O)c2n1,,-0.59% [at 53 µM] (inactive)
C[C@@H]1CC(=O)NN=C1c1ccc(NN=C(C#N)C#N)cc1,inactive,
CC(=O)OCCOCCOCCOC(C)=O,inactive,
O=C(Nc1ccc([N+](=O)[O-])cc1Cl)c1cc(Cl)ccc1O,inactive,
CC(=O)Nc1ccc(C)cc1C,,0.0764% (inactive)
O=Cc1ccccc1S(=O)(=O)O,,-0.291% (inactive)
CC(CN(CCN(CC(C)OCCO)CC(C)OCCO)CC(C)OCCO)OCCO (stereo not given),,-0.409% (inactive)
COc1ccc(Cl)cc1C(=O)NCCc1ccc(S(=O)(=O)NC(=O)NC2CCCCC2)cc1,inactive,
Cc1ccc(-c2ccccc2C#N)cc1,,1.17% [at 53 µM] (inactive)

Structure (SMILES),Potency,"activity change, negative = inhibition"
CCCCCCCC/C=C\CCCCCCCC(N)=O,,-2.69% (inactive)
ClCCOCCOCCCl,,-1% (inactive)
CC(C)[C@H](N)C(=O)OCCOCn1cnc2c(=O)[nH]c(N)nc21,,-0.294% [at 53 µM] (inactive)
CCOC(=O)[C@H](CCc1ccccc1)N[C@@H](C)C(=O)N1C(=O)N(C)C[C@H]1C(=O)O,,1.68% [at 53 µM] (inactive)
CCCCCc1cccc(=O)o1,,-0.72% (inactive)
CCn1cc(C(=O)O)c(=O)c2cc(F)c(N3CCNC(C)C3)c(F)c21 (stereo not given),,0.237% [at 53 µM] (inactive)
COC(=O)CCCC(=O)O,,-0.901% (inactive)
O=C(N[C@@H](Cc1ccccc1)[C@@H](O)C(=O)N1C[C@@H](O)[C@@H](O)C1)c1cc2cc(Cl)ccc2[nH]1,,-0.63% (inactive)
CCCCCCCCCCCC(=O)N(CC)CC,,5.8% (inactive)
CCCCOCCOC(=O)c1ccccc1C(=O)OCCOCCCC,inactive,
C=CC(C)(C)CC(=O)OC,,-0.838% (inactive)
CC[Si](OC(C)=O)(OC(C)=O)OC(C)=O,inactive,
C=CC/C=C/C,,-1.04% (inactive)
CCCC(C)C(=O)OCC (stereo not given),,8.16% (inactive)
CCCO[Si](OCCC)(OCCC)OCCC,,0% (inactive)
CCOC(=O)c1ccccc1C,,0% (inactive)
c1c[nH]cn1,inactive,
c1ccc2ccccc2c1,inactive,
CC(C)c1cc2c(cc1S(=O)(=O)O)[C@@]1(C)CCC[C@@](C)(C(=O)O)[C@@H]1CC2,,0.59% [at 53 µM] (inactive)
N[C@@H](C(=O)N[C@@H]1C(=O)N2C(C(=O)O)=C(Cl)CS[C@H]12)c1ccccc1,,-5.46% [at 10.5 µM] (inactive)
